Where “and” joins values, the source holds several entries; their conditions need not be identical. Equal values may be shown once. About 83,000 compounds went through this panel and 20% of them were active in at least one assay; those are over-represented in the sample as a whole.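 Treatment: one concentration, 48 hours, 96-well format. Scoring: percent growth, with anything below 10 considered active.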 Calls of active or inactive are those of the source.

This note sets out measurements from PubChem BioAssay (NCI).

This assay has as its system MDA-MB-468 breast. The assay can be described thus: NCI-60 one-dose screen, 48 h (100 = growth as untreated, 0 = no growth, -100 = all killed). As to conditions: 10 µM unless noted.
In the case of `CCOC(=O)c1ccccc1C(=O)OCC`, the growth is 81% (inactive). In the case of `COc1cc(/C=C\c2cc(OC)c(OC)c(OC)c2)cc(NS(=O)(=O)c2cccc(Cl)c2)c1OC`, the growth was 47% (inactive). As to `Cc1c(NS(=O)(=O)c2ccccc2)ccc([N+](=O)[O-])c1Cl`, the growth was 34.5% (inactive). As to `CC12CC[C@H](O)C=C1/C(=N/O)CC1C2CCC2(C)C1CC[C@@H]2O` (some centres undefined), the growth is 100% (inactive). To `NC(=O)c1cc([N+](=O)[O-])c(Cl)c([N+](=O)[O-])c1` belongs 19.8% (inactive); to `CCOC(=O)c1cnc(SCc2ccc(Cl)c(Cl)c2)nc1N1CC1`, -3.19% (active); to `ClCc1ccc(Cl)c(Cl)c1`, 90.7% (inactive). To `FC(F)=C(F)c1ccccc1` belongs 105% (inactive). To `CC[n+]1c(-c2ccccc2)c2cc(N)ccc2c2ccc(N)cc21` belongs -62.8% (active); to `COC(=O)[C@@H](C)C[C@H](Cc1ccccc1)NC(=O)c1csc([C@@H](C[C@H](C(C)C)N(C)C(=O)[C@@H](NC(=O)[C@H]2CCCCN2C)C2CC2)OC(C)=O)n1`, 0.846% (active); to `Cc1cc(-c2nc3cc(F)ccc3[se]2)cc(F)c1N`, -39% (active). `CC(C)CCC1(CCO)C(=O)NC(=S)NC1=O`: the growth was 108% (inactive). As for `COC(=O)C1CC2c3ccccc3C1c1ccccc12` (centres undefined), the growth was 93.1% (inactive).

Take `Clc1cc(N2CC2)nc(N2CC2)n1`: the growth was 9.71% (active). Consider `Cc1cc([N+](=O)[O-])c(Cl)cc1NS(=O)(=O)c1ccccc1`, for which the growth is 59.4% (inactive). For `[O]=[Sn]([CH]1CCCCC1)[CH]1CCCCC1` the value was -92.2% (active); for `Cc1cc(N=Nc2ccccc2C)ccc1N`, 64.5% (inactive). As for `COc1ccc(/C=C\c2cc(OC)c(OC)c(OC)c2)cc1OCC(=O)Nc1nc2ccc(C(F)(F)F)cc2s1`, the growth is 1.38% (active). To `CN1CCCCC1C(C)(O)c1ccccc1` (centres undefined) belongs 102% (inactive). To `Cn1cc(-c2csc(-c3cn(CCCCN4CCCCC4)c4ccccc34)n2)c2cccnc21` belongs -26.9% (active); to `COC(=O)[C@@H](C)C[C@H](Cc1ccccc1)NC(=O)c1cccc([C@@H](C[C@H](C(C)C)N(C)C(=O)[C@@H](NC(=O)[C@H]2CCCCN2C)C2CC2)OC(C)=O)n1`, 35.3% (inactive). Consider `ClCCN(CCCl)c1ccc(/C=C\c2ccnc3ccccc23)cc1`, for which the growth was 46.1% (inactive). For `CC(=O)Nc1ccc(NC(=O)c2ccc([As](O)O)cc2)cc1` the value was 92.5% (inactive).

For the compound `[N-]=[N+]=CC(=O)CCC(=O)C=[N+]=[N-]`, the growth is 113% (inactive). To `O=C(O)c1ccc(=O)[nH]c1` belongs 95.8% (inactive) and 102% (inactive). To `C[CH2][Pb]([CH2]C)([CH2]C)[O]C(=O)COc1ccccc1` belongs 9.74% (active); to `COc1ccc2c(c1)c(C1(O)CC(CSC#N)OC1=O)cn2C(=O)c1ccc(Cl)cc1` (centres undefined), 109% (inactive); to `C=NCC#N`, 105% (inactive) and 108% (inactive). With `[O-][n+]1ccccc1S`, the growth was 85.2% (inactive). For `CC(=O)O[C@H](C[C@H](C(C)C)N(C)C(=O)[C@@H](NC(=O)[C@H]1CCCN1C)C(C)C)c1nc(C(=O)N[C@@H](Cc2ccccc2)C[C@H](C)C(=O)O)c(C)s1` the value was 18.7% (inactive); for `O=C(N/N=C\c1ccc(N(CCCl)CCCl)cc1Cl)c1cccnc1`, -69.6% (active); for `COP(=O)(OC)C(O)c1ccc(Cl)cc1` (centres undefined), 108% (inactive). For `O=C(NCCNC(=O)c1ccc([As](O)O)cc1)c1ccc([As](O)O)cc1` the value was 82.2% (inactive); for `CC[C@H](C)[C@H](NC(=O)c1cccn1C)C(=O)N(C)[C@H](C[C@@H](OC(C)=O)c1nc(C(=O)N[C@@H](Cc2ccccc2)C[C@H](C)C(=O)OC)cs1)C(C)C`, 25.9% (inactive); for `O=C(Cc1ccccc1)c1ccccc1`, 106% (inactive).

Consider `Oc1ccccc1OB(Oc1ccccc1O)N(CCCl)CCCl`, for which the growth is 84% (inactive).

For `CC(=O)O[C@H]1C(=O)[C@@]2(C)[C@H]([C@H](OC(=O)c3ccccc3)[C@]3(O)C[C@H](OC(=O)[C@H](OC(=O)OCC4COC(C)(C)O4)[C@@H](NC(=O)c4ccccc4)c4ccccc4)C(C)=C1C3(C)C)[C@]1(OC(C)=O)CO[C@@H]1C[C@@H]2O` (some centres undefined), the growth is 2.65% (active). To `C=COC(=O)CCN1CC1` belongs 108% (inactive); to `COc1ccc(O)c2c(=O)c3c(OC)cc4c(c3oc12)[C@@H]1C=CO[C@@H]1O4`, -63.2% (active).
